Here are results for 8 molecules from PubChem BioAssay (NCI).

About 83,000 compounds went through this panel and 20% of them were active in at least one assay; those are over-represented in the sample as a whole.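 Interpretation: 100, growth as untreated; towards 0, rising growth inhibition; 0, no net growth; 0 to -100, cell death. Compounds scoring below 10 were considered active.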 A number with no mark means an inactive call. The source made the active and inactive calls.

Among the test systems are DU-145 prostate; K-562 leukemia; MALME-3M melanoma; MDA-MB-231 breast; RXF 393 renal; SF-268 CNS; SF-295 CNS; SF-539 CNS; UACC-257 melanoma; M14 melanoma; HCT-15 colon; HT29 colon; SNB-75 CNS; SNB-19 CNS; U251 CNS; PC-3 prostate; UACC-62 melanoma; LOX IMVI melanoma; SK-MEL-28 melanoma; SK-MEL-5 melanoma.
Common to all, as to experiment: NCI-60 one-dose screen, 48 h (100 = growth as untreated, 0 = no growth, -100 = all killed)
Holding throughout (conditions): 10 µM unless noted

In the case of `COc1cccc(C2CC(=O)Nc3cc4c(cc32)OCO4)c1OC` (stereo unspecified), the growth in the assay with DU-145 prostate is 103%; with K-562 leukemia it was 83.1%; in the assay with MALME-3M melanoma, 93.1%; in the assay with MDA-MB-231 breast, 97.3%; in the assay on RXF 393 renal, 87%; with SF-268 CNS, 101%. Also, the growth is 84.9% in the assay on SF-295 CNS; 88.5% in the assay with SF-539 CNS; 99.4% with UACC-257 melanoma; 115% in the assay with M14 melanoma; 89.4% in the assay with HCT-15 colon; 90.6% in the assay with HT29 colon. The growth in the assay on SNB-75 CNS was 76.3%; in the assay on SNB-19 CNS it was 101%; in the assay on U251 CNS it was 85.6%; in the assay on PC-3 prostate, 94.2%; with UACC-62 melanoma, 96.1%; in the assay on LOX IMVI melanoma, 96.5%. The growth with SK-MEL-28 melanoma is 111%.

With `Cc1ccc(S(=O)(=O)c2ccc3[nH]c(=O)[nH]c(=O)c3c2)cc1`, the growth in the assay on DU-145 prostate was 107%; with K-562 leukemia it was 87.2%; in the assay with MALME-3M melanoma, 119%; in the assay with MDA-MB-231 breast, 101%; with RXF 393 renal it was 114%; in the assay on SF-268 CNS, 104%. In addition, the growth in the assay on SF-295 CNS is 116%; in the assay with SF-539 CNS, 101%; in the assay on UACC-257 melanoma it was 91.5%; in the assay with M14 melanoma, 101%; in the assay with HCT-15 colon, 103%; in the assay on HT29 colon, 107%. Also, the growth was 92.4% in the assay on SNB-75 CNS; 94.3% with SNB-19 CNS; 95.1% with U251 CNS; 86.2% in the assay on PC-3 prostate; 101% in the assay on LOX IMVI melanoma; 114% in the assay on SK-MEL-28 melanoma.

`Cc1ccc(S(=O)(=O)N2CCc3ccc(O)c4c3C2CCc2ccccc2-4)cc1` (stereo unspecified): the growth in the assay on DU-145 prostate is 106%; in the assay on K-562 leukemia it was 94.1%; in the assay on MALME-3M melanoma it was 97.2%; in the assay with MDA-MB-231 breast it was 95.2%; in the assay with RXF 393 renal, 117%; with SF-268 CNS, 97.1%. Further, the growth with SF-295 CNS was 104%; with SF-539 CNS it was 105%; with UACC-257 melanoma it was 105%; with M14 melanoma it was 98.6%; in the assay with HCT-15 colon it was 102%; in the assay on HT29 colon, 100%. The growth was 91.6% in the assay on SNB-75 CNS; 98.9% in the assay on SNB-19 CNS; 102% in the assay with U251 CNS; 95.4% in the assay on PC-3 prostate; 90.2% with UACC-62 melanoma; 98.7% in the assay with LOX IMVI melanoma. Also, in the assay on SK-MEL-28 melanoma, the growth was 107%.

As to `Cc1oc2c(c1C(=O)N1CC[C@@H](N)C1)C(=O)c1c(c(O)c3ccccc3c1O)C2=O`, the growth in the assay on DU-145 prostate was 24%; in the assay with K-562 leukemia, 3.82% (active); in the assay on MALME-3M melanoma, 53.2%; in the assay on MDA-MB-231 breast it was 35.2%; with RXF 393 renal it was 48.9%; with SF-268 CNS, 16%. In addition, the growth in the assay on SF-295 CNS is 29.9%; in the assay on SF-539 CNS, 46.9%; with UACC-257 melanoma it was 74.8%; in the assay on M14 melanoma, 38.8%; in the assay with HCT-15 colon, 20.7%; in the assay on HT29 colon, 11.3%. For the same molecule, the growth in the assay with SNB-75 CNS was 31.8%; in the assay on SNB-19 CNS, 40%; in the assay on U251 CNS, 23.8%; with PC-3 prostate, 10.9%; in the assay on UACC-62 melanoma, 55.2%; in the assay on LOX IMVI melanoma, 24.9%. The growth in the assay on SK-MEL-28 melanoma was 62.9%.

Take `COc1cc(-c2ccc3cc(OC)c(OC)c(OC)c3c2)cc(OC)c1OC`: the growth with DU-145 prostate is 95.9%; in the assay on K-562 leukemia, 24.9%; with MALME-3M melanoma, 68.1%; in the assay with MDA-MB-231 breast, 65.4%; with RXF 393 renal, 71.4%; with SF-268 CNS, 77.4%. In addition, the growth was 43.8% with SF-295 CNS; 79.3% with SF-539 CNS; 75.3% with UACC-257 melanoma; 51.4% with M14 melanoma; 42.8% with HCT-15 colon; 32.6% in the assay on HT29 colon. For the same molecule, the growth is 49.1% in the assay with SNB-75 CNS; 85.4% in the assay with SNB-19 CNS; 69% in the assay with U251 CNS; 49.5% in the assay on PC-3 prostate; 68.1% with UACC-62 melanoma; 62.8% in the assay with LOX IMVI melanoma. Also, in the assay on SK-MEL-28 melanoma, the growth was 61%.

With `COc1cc2nc(N3CCC[C@H](NC4=CC(=O)c5ccccc5C4=O)C3)nc(N)c2cc1OC`, the growth with DU-145 prostate is -54.1% (active); with K-562 leukemia it was -48.4% (active); in the assay on MALME-3M melanoma it was -81.3% (active); in the assay with MDA-MB-231 breast, -86.8% (active); in the assay on RXF 393 renal it was -76.7% (active); in the assay with SF-268 CNS, -52.3% (active). For the same molecule, the growth with SF-295 CNS was -96.8% (active); with SF-539 CNS it was -100% (active); in the assay on UACC-257 melanoma, 97.7%; in the assay on M14 melanoma, 96.2%; in the assay with HCT-15 colon, -63.5% (active); with HT29 colon, -69.1% (active). Besides, the growth was -83.5% (active) in the assay on SNB-75 CNS; -74.7% (active) with SNB-19 CNS; -90.2% (active) in the assay on U251 CNS; 54.5% in the assay on PC-3 prostate; -87.9% (active) with UACC-62 melanoma; -82.9% (active) in the assay with LOX IMVI melanoma. Also, in the assay on SK-MEL-28 melanoma, the growth is -85.2% (active).

As to `O=c1c2cc(F)ccc2oc2c(NCCNCCO)nc3ccccc3c12`, the growth in the assay with DU-145 prostate is 35.8%; in the assay with K-562 leukemia, -36.9% (active); in the assay with MALME-3M melanoma it was 56.4%; with MDA-MB-231 breast it was 40.4%; in the assay with RXF 393 renal it was 34.3%; in the assay with SF-268 CNS it was 47.5%. Also, the growth in the assay with SF-295 CNS is 63.6%; in the assay on SF-539 CNS it was 46.3%; in the assay with UACC-257 melanoma it was 92%; in the assay with M14 melanoma it was 60.1%; in the assay with HCT-15 colon it was 28.1%; in the assay with HT29 colon, 16.7%. The growth is 50.2% in the assay on SNB-75 CNS; 45.1% in the assay with SNB-19 CNS; 36.1% in the assay with U251 CNS; 38.6% with PC-3 prostate; 77.7% with UACC-62 melanoma; 13.8% in the assay with LOX IMVI melanoma. The growth with SK-MEL-28 melanoma is 50.2%.

With `COC(=O)c1c2c(c(C)[n+]([O-])c1C)C(=O)C=C(NCc1cccc(OC)c1)C2=O`, the growth in the assay with DU-145 prostate is -99.1% (active); with K-562 leukemia it was -23.6% (active); in the assay on MALME-3M melanoma, -98.9% (active); in the assay on MDA-MB-231 breast, -17.4% (active); in the assay on RXF 393 renal, -46.7% (active); in the assay with SF-268 CNS it was -16.1% (active). Also, the growth with SF-295 CNS is -97.5% (active); in the assay on SF-539 CNS, -92.3% (active); with UACC-257 melanoma, -87.1% (active); in the assay with M14 melanoma it was -83.4% (active); in the assay on HCT-15 colon it was -74.8% (active); in the assay with HT29 colon, 2.57% (active). For the same molecule, the growth in the assay on SNB-75 CNS is -97.7% (active); in the assay on SNB-19 CNS, -88.4% (active); in the assay with U251 CNS it was -39.3% (active); in the assay with PC-3 prostate, -2.04% (active); with SK-MEL-5 melanoma, -97.2% (active); in the assay with LOX IMVI melanoma, -79.7% (active). Besides, in the assay on SK-MEL-28 melanoma, the growth is -22.3% (active).
